Assay results reported in PubChem BioAssay (NCI).
The panel holds about 79,000 compounds, 15% with a hit somewhere; the sample as a whole holds those more often. Values without a mark were called inactive. Activity calls are given as the source filed them. Rule as the data show it: active = growth inhibition above about 70%; inactive = the rest.

Key:
[1] = NCI Yeast Anticancer Drug Screen. Data for the rad50 strain (AID 155);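 also: 0% = growth of vehicle-only cultures of the same strain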; conditions: S. cerevisiae rad50 strain growth inhibition; at 50.0 µM; active compounds read high
Method in brief: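 Readout: growth inhibition relative to vehicle-treated cultures. Compound exposure was carried out in a genetically defined yeast strain deficient in DNA damage repair.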

[2] = NCI Yeast Anticancer Drug Screen. Data for the mec2-1 strain (AID 157); conditions: S. cerevisiae mec2-1 strain, at 50.0 µM, active compounds read high
Method in brief: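 Yeast mec2-1 mutant treated with compound. Readout: growth inhibition vs vehicle controls.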

[3] = NCI Yeast Anticancer Drug Screen. Data for the sgs1 mgt1 strain (AID 161);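 also: 0% = growth of cultures given vehicle only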; conditions: S. cerevisiae sgs1 mgt1 strain, at 50.0 µM, active compounds read high
Method in brief: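 Test agents were incubated with a DNA-repair-mutant yeast strain. Growth was then read and compared against vehicle-treated controls.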

[4] = NCI Yeast Anticancer Drug Screen. Data for the cln2 rad14 strain (AID 165);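 also: 0% = growth equal to vehicle treated cultures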; conditions: S. cerevisiae cln2 rad14 strain, at 50.0 µM, active compounds read high
Method in brief: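 cln2 rad14 yeast strain; compound exposure; growth inhibition read vs vehicle controls.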

[5] = NCI Yeast Anticancer Drug Screen. Data for the bub3 strain (AID 167); conditions: S. cerevisiae bub3 mutant strain, at 50.0 µM, active compounds read high
Method in brief: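 Readout: yeast growth inhibition, expressed relative to vehicle-only wells. The test organism is a mutant strain from a panel with lesions in DNA repair or checkpoint genes.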

[6] = NCI Yeast Anticancer Drug Screen. Data for the mlh1 rad18 strain (AID 175); conditions: S. cerevisiae mlh1 rad18 strain growth inhibition; at 50.0 µM; active compounds read high
Method in brief: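 Yeast w/ defined DNA-repair lesions; compound exposure; growth vs vehicle controls → % inhibition.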

SMILES	growth inhibition [1]	growth inhibition [2]	growth inhibition [3]	growth inhibition [4]	growth inhibition [5]	growth inhibition [6]
O=C1c2ccccc2C(=O)N1CCc1ncc(-c2ccccc2)[nH]1	-16.4%	7.85%	-16.1%	12.4%	1.1%	1.9%
C1=COC(C=Nc2ccccc2)CC1 (stereo not drawn)	-12.3%	13.8%	4.5%	-18.2%	15.8%	-12.6%
Cc1cc(C)cc(C(=O)N=C(c2ccncc2)c2nc(-c3ccccc3)oc2O)c1	-3.3%	13.9%	-16.6%	-12.4%	3.15%	-1.3%
c1csc(CNc2cccc3ccccc23)c1	54.5%	25%	31.6%	-22.1%	13.6%	28%
O=C(O)CCc1nc(-c2ccccc2-n2cccc2)no1	-43.8%	-36.1%	-30.4%	38.2%	-15.4%	8.2%
CCN(CC)CCN1Cc2ccccc2C1	-4.8%	3.85%	-1.7%	-14.1%	7.4%	2.45%
N#CC12CC3CC(CC(C3)C1)C2	-3.9%	-1.5%	-15%	-45%	-9.3%	4.35%
CC(=O)Nc1ccc(NC(=O)c2cccc3ccccc23)cc1	-5.1%	13%	13.8%	-12.8%	35.4%	32.1%
CC[C@@]12C=CC(=S)N(CCSc3ccccc3)[C@@H]1c1c(n(S(=O)(=O)c3ccc(OC)cc3)c3ccccc13)CC2	-33%	-1.2%	0.95%	-53%	-2.55%	6%
S=C(CC(=S)N1CCOCC1)N1CCOCC1	-15.1%	-1.5%	-10.5%	-14.7%	-11.7%	-1.75%
Cc1ccc(/C(C#N)=C/c2ccccc2)cc1	32.8%	26.4%	21%	19.6%	18.8%	9.65%
O=C(O)CCc1c[nH]c(=S)[nH]1	10%	3.75%	-5.85%	-11.6%	-1.7%	-1.7%
O=c1/c(=C/c2cccc([N+](=O)[O-])c2)sc2nc3ccccc3n12	-9.95%	-12.7%	-18.1%	-4.65%	-10.1%	-12.7%
CCOc1cccc(/C=N/N=C2\C(=O)Nc3c(Cl)cc(Cl)cc32)c1O	22.2%	15.6%	39.9%	40.8%	34.1%	83.2% (active)
O=C1NC(=O)[C@H]2C[C@H]3C(=O)NC(=O)[C@H]3[C@@H]12	-0.7%	2.75%	-6.9%	-11.3%	3.8%	7.15%
CC(C)O[Si](OC(C)C)(OC(C)C)OC(C)C	13.2%	-16.1%	-8.7%	-3.25%	9.9%	2.6%
CSC(N)=Nc1c(C)cccc1C	3.55%	22.9%	5.35%	-4.1%	2.9%	-16.7%
COC(=O)c1sc(=O)n(-c2ccccc2)c1SCc1ccccc1	25.4%	-5.15%	60%	12.9%	30.8%	18.8%
CCCCCCC(C)Cl (stereo not drawn)	18.9%	-6.05%	15.8%	23.7%	5.9%	1.05%

SMILES	growth inhibition [1]	growth inhibition [2]	growth inhibition [3]	growth inhibition [4]	growth inhibition [5]	growth inhibition [6]
O=C1C(=O)C(CCc2ccccc2)C(=O)/C1=C\c1ccccc1 (stereo not drawn)	4.4%	17.6%	10.6%	-10.4%	-6.55%	20.2%
CN(c1ccccc1)c1ccc([N+](=O)[O-])cc1[N+](=O)[O-]	7.4%	-1.3%	-8%	3.25%	0.8%	-11.9%
CC(C)CCCC(C)C1CCC2C3CC=C4CC(OC(=O)c5ccncc5)CCC4(C)C3CCC12C (stereo not drawn)	3.2%	-12.1%	-10.2%	-28.4%	-0.4%	-23.6%
CC(C)CC(CC(C)C)OC(=O)Nc1ccccc1	-1%	17.3%	9.05%	33.6%	30.1%	25.9%
C/C=C(\CC)C(C#N)(CC)C(=O)OCC (stereo not drawn)	20.9%	-18.4%	-7.5%	-6.25%	-30.3%	-24.8%
CC(C)N(CC(=O)NC(=O)c1ccccc1)Cc1ccccc1	3.5%	-8.4%	-1.95%	-30.1%	-1.5%	-11.7%
Nc1nc(N)c(N=O)c(N)n1	-10.9%	-8.85%	0.6%	21%	3.5%	15.2%
COc1c2c(c(OC)c3c1C(=O)c1ccccc1C3=O)CC=CC2	-10.6%	4.7%	-15.4%	-14.7%	-4%	-4.3%
CCOC(=O)C12CCC(C(=O)OCC)(CC13OCCO3)C1(C2)OCCO1	11.1%	9.95%	10%	5.55%	7.35%	15.9%
CCC1(C)C(=O)NC(=O)N1C(C)=O (stereo not drawn)	-5.1%	-21.4%	-3.85%	-44.2%	-12.3%	-7.55%
COC(=O)[C@@]12C(=O)N[C@@H](Cc3ccccc3)[C@@H]1[C@H](C)C(C)=C[C@@H]2CO	-27.4%	-45.3%	-44.9%	-27.8%	-32.2%	-24.3%
CC1(C)N=C(N)N=C(N)N1c1cccc(OCc2cccc([N+](=O)[O-])c2)c1	0.55%	7.2%	-31.3%	24.6%	-30.3%	-14.8%
O=[N+]([O-])c1ccccc1N=Nc1c(O)[nH]c2c(Cl)cc(Cl)cc12	-25.9%	-35.6%	-31.9%	-16.2%	-45.4%	-47.4%
c1ccc(CCN2CCCCCCCC2)nc1	1.35%	7.9%	-4.35%	-23.2%	-8.95%	-0.35%
CCOC(=O)C(O)(NC(=O)Nc1ccc(F)cc1)C(F)(F)F (stereo not drawn)	-22.4%	-22.3%	-72.9%	-35.9%	-37.3%	-60.9%
CC1(C#N)CC/C(=C\c2ccc3c(c2)OCO3)C(=O)C1 (stereo not drawn)	0.3%	16.9%	4.75%	-1.1%	-6.7%	-4.6%
C(=Nc1ccc(SSc2ccc(N=Cc3ccc4c(c3)OCO4)cc2)cc1)c1ccc2c(c1)OCO2	18.8%	0.05%	-0.95%	-8.55%	8.75%	17.2%
CC(CO)(CO)N1C(=O)c2cccc3cc([N+](=O)[O-])cc(c23)C1=O	31.4%	29.1%	50.1%	31.1%	35.2%	14.3%
CCOC1OC(C(O)CO)C(O)C(O)C1O (stereo not drawn)	4.6%	-8.7%	-1.9%	-56.4%	-7.9%	-0.6%
